Sampled rows, rich in hits. Any-hit rate of the full collection: about 0.77%.
Mtb hypoxia rep – inhibitors of hypoxia-regulated fluorescent reporter in Mycobacterium tuberculosis; M. tuberculosis hypoxia-regulated fluorescent reporter, fluorescence; fluorescence inhibition, % (test concentration not listed); 300,000 tested, 0.1% active; AID 1159583; in the data active = fluorescence inhibition mostly above about 23%, no sharp cut-off; inactive = mostly below about 17%
RecA intein inh – inhibitors of M. tuberculosis RecA intein splicing; cell-free RecA intein splicing, fluorescence; inhibition, % (test concentration not listed); 290,000 tested, 0.75% active; P9WHJ3; in the data active = inhibition above about 30%; inconclusive = no clear call, values can overlap the other calls;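 also: 0% = vehicle wells and 100% = reference inhibitor control wells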
Mtb bLac sens – beta-lactam sensitization of Mtb H37Rv. M. tuberculosis H37Rv growth with meropenem, percent inhibition. inhibition, % at 25 µM. 330,000 tested, 0.27% active. AID 434955;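 also: growth measured after seven days incubation then overnight dye step; 0% = bacteria only wells and 100% = bacteria with antibiotic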
Rv3671c inh – inhibits the M. tuberculosis serine protease Rv3671c | inhibition, % at 5.96 µM | 320,000 tested, 0.048% active | AID 2606; in the data active = inhibition above about 38%;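 also: extracellular domain of Rv3671c used as enzyme; 0% = enzyme with DMSO and 100% = no enzyme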
Mtb UGM inh – blocks M. tuberculosis UGM enzyme; AID 504406; P9WIQ1; inhibition, % at 10 µM; 320,000 tested, 0.06% active; purified UGM, fluorescence polarization probe displacement; in the data active = inhibition above about 10%, passing the limit was not always enough; inconclusive = no clear call, values can overlap the other calls
Target sequence (P9WIQ1 whole entry, looked up): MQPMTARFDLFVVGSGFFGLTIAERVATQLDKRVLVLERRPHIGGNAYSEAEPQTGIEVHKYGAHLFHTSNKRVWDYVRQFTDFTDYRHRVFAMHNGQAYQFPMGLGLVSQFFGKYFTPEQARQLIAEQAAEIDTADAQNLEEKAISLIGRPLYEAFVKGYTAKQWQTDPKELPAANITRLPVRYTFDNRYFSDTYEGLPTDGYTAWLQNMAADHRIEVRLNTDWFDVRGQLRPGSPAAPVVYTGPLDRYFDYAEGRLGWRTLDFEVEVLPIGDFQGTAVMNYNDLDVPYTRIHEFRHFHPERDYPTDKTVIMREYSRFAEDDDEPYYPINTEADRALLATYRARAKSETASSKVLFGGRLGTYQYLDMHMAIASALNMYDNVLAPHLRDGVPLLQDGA
GFP chromo cs – counter-screen GFP chromophore formation inhibition. shares compounds with RecA intein inh. cell-free GFP chromophore formation, fluorescence. 2,100 tested, 83% active. EC50, µM
Numbers without * were called inactive; ? = inconclusive; / = no result shown. Unless noted, no rule for the calls is given here.

SMILES	Mtb hypoxia rep	RecA intein inh	Mtb bLac sens	Rv3671c inh	Mtb UGM inh	GFP chromo cs
Cc1cccc(NC(=O)NC(C)C(=O)O)c1 (configuration not stated)	4.7	/	/	/	/	/
O=C(O)c1cccc(NS(=O)(=O)c2ccc3nnn(O)c3c2)c1	/	-1.3	-13.6	-1.1	3.8	/
COc1ccc(O)c(C(c2c(C)[nH][nH]c2=O)c2c(C)[nH][nH]c2=O)c1	/	91.8*	2.4	-26.6	0.4	3.77*
COc1ccc(-c2cc(=O)n(-c3ccc([N+](=O)[O-])cc3)[nH]2)cc1	4.2	90.2*	0.6	-142.0	0.7	5.38*
C[C@]12C(=O)N(c3ccccc3)C(=O)N1C1c3ccccc3OCC1C2c1ccccc1 (some centres not stated)	-0.9	/	/	/	/	/
O=C(Nc1ccc(Cl)c(Cl)c1)Nc1ccccc1NS(=O)(=O)c1cccs1	-2.6	31.5*	-3.4	-115.6	-3.0	>38
CC(C)(C)c1[nH]nc2c1C(c1ccccc1OC(=O)N1CCOCC1)C(C#N)=C(N)O2 (configuration not stated)	-3.3	/	0.9	-3.7	3.5	/
Brc1ccc(Oc2ccc(Br)cc2Br)c(Br)c1	-7.5	/	7.7	-1.9	1.1	/
CCN1CC2C3C(=O)N(Cc4ccccc4)C(=O)C3[C@](CC)(C1=O)N2C(=O)c1ccccc1 (some centres not stated)	18.2	/	/	/	/	/
COc1cc(/C=C/c2nc3ccccc3s2)cc(OC)c1O	10.3	-13.6	70.2	2.6	-8.7	/
COc1ccc(Cl)cc1C1=CC(=O)CC(c2ccc(F)cc2)C1 (configuration not stated)	5.8	/	/	/	/	/
O=C1c2ccccc2C(=O)c2c1ncn2-c1ccccc1	-7.4	36.9*	-6.0	-4.1	0.1	>38
COc1ccc(NC(=O)Nc2c(O)ccc3ccccc23)cc1	6.5	59.2*	6.3	-11.8	3.3	15.2*
COc1cccc(NC(=O)c2nc(S(C)(=O)=O)ncc2Cl)c1	/	63.3*	99.1	-3.4	0.1	24.7*
O=C1C(Cl)=C(NS(=O)(=O)c2ccc([N+](=O)[O-])cc2)C(=O)c2ccccc21	17.3	73.0*	-0.4	2.2	1.2	3.63*
Cc1cc(O)c(C(C)C)cc1N=Cc1ccccc1O	2.3	51.5*	0.1	-11.4	1.4	15.3*
CC(C)(C)CN1C(N)=NCC1Cc1ccc(O)cc1 (configuration not stated)	7.4	/	/	/	/	/
COc1cc(C2C(C#N)=C(N)Oc3n[nH]c(-c4cccnc4)c32)cc(Br)c1O (configuration not stated)	0.6	81.0*	6.5	-42.4	-0.7	14.2*
CC1=NN(Cc2ccccc2)C(=O)/C1=C\c1ccc(N(C)C)cc1	-2.0	93.9*	-8.4	0.3	0.4	?
Cc1[nH][nH]c(=O)c1C(c1ccc([N+](=O)[O-])cc1)c1c(C)[nH][nH]c1=O	13.6	95.8*	-5.7	1.7	-2.2	0.69*
C#CCOCCOCCOCCNc1nc(N2CCN(C(=O)C(Cc3cc4ccccc4[nH]3)n3cc(C(N)CC(C)C)nn3)CC2)nc(N2CCN(C(=O)C(CCC(=O)O)n3cc(C(N)C(C)CC)nn3)CC2)n1 (configuration not stated)	-0.5	/	/	/	/	/
C=CCC(CC(=O)N(CCO)Cc1ccccc1)C(=O)NC(COC(=O)C(CC=C)CC(=O)OC(C)(C)C)Cc1ccccc1 (configuration not stated)	1.9	/	/	/	/	/
Cc1cccc(S(=O)(=O)C(C#N)c2nc3ccccc3nc2N2CCCC2)c1 (configuration not stated)	24.1	44.7*	-5.1	2.2	0.9	>38
CCS(=O)(=O)c1ncc(Cl)c(C(=O)Nc2ccc(S(=O)(=O)N3CCC(C)CC3)cc2)n1	/	96.1*	-5.6	-128.3	1.6	1.43*
CCn1c(O)c(N=Nc2ccc(S(=O)(=O)N3CCOCC3)cc2)c(=O)n(CC)c1=S	-6.5	23.8	3.5	0.6	0.6	/
SMILES	Mtb hypoxia rep	RecA intein inh	Mtb bLac sens	Rv3671c inh	Mtb UGM inh	GFP chromo cs
C=CCN1CC[C@@]2(C)c3cc(O)ccc3CC1C2C (some centres not stated)	-6.1	/	/	/	/	/
CC(C)CC1C(C#N)=C(N)Oc2n[nH]c(-c3cccs3)c21 (configuration not stated)	-4.3	86.4*	-7.1	-5.3	2.7	>38
CC(C)NC(=S)N=Nc1c(O)[nH]c2ccc([N+](=O)[O-])cc12	/	-2.5	1.2	12.9	0.2	/
N#CC1=C(N)Oc2n[nH]c(-c3ccc(F)cc3)c2C1c1cccnc1 (configuration not stated)	/	75.4*	/	/	/	15.6*
COc1ccc(C2CC(=O)C=C(c3ccc(OC)c(F)c3)C2)cc1 (configuration not stated)	10.9	/	/	/	/	/
COC(=O)c1ccccc1NC(=S)NC(=O)c1ccc(C)cc1	9.2	36.5*	-4.2	-1.6	0.2	0.495*
COc1cccc(Nc2c([N+](=O)[O-])cncc2[N+](=O)[O-])c1	10.2	54.0*	89.9	8.3	1.8	20.7*
CC(=O)c1ccc(NC2=C(N3CCOCC3)C(=O)c3ccccc3C2=O)cc1	4.3	6.9	10.2	-113.1	4.0	/
Cc1ccc(O)c(N=Cc2sc3ccccc3c2Cl)c1	13.9	-3.7	?	0.5	0.7	/
O=C(O)CSc1cc(NS(=O)(=O)c2ccc(Cl)cc2)c2ccccc2c1O	/	96.3*	14.7	-140.9	-3.4	9.76*
CN1CCc2nc(SCC(=O)Nc3ccc(OC(F)(F)F)cc3)c(C#N)c(-c3cccs3)c2C1	5.6	88.3*	-0.1	-3.2	0.3	3.88*
Cc1[nH]nc2c1C(CCc1ccccc1)C(C#N)=C(N)O2 (configuration not stated)	2.5	70.2*	?	-4.0	0.2	29.3*
C#CCNC(=O)C1=CC(C2CCCCC2)CC(OCc2ccc(CO)cc2)O1 (configuration not stated)	7.0	/	/	/	/	/
CC(C)(C)c1csc(Sc2ccc([N+](=O)[O-])cn2)n1	5.4	31.9*	39.1	3.5	0.2	9.2*
[O-][N+]1=c2ccc(Nc3ccccc3)cc2=NC12CCCCC2	23.5	80.0*	99.2	-19.5	-0.4	11*
CC(C)(C)OC(=O)C(Cc1ccccc1)NC(=O)c1nc[nH]c1C(=O)NC(Cc1ccccc1)C(=O)OC(C)(C)C (configuration not stated)	2.0	/	/	/	/	/
CCN(CC)C(=O)CSC1=N/C(=C/c2ccco2)C(=O)N1c1ccc(OC)c(Cl)c1	/	15.6	0.2	-11.3	1.2	/
O=C1c2ccccc2C(=O)C12OC2c1ccc(Cl)cc1 (configuration not stated)	/	71.6*	1.1	-87.0	-0.5	>38
CCc1ccc(S(=O)(=O)/N=C2\C=CC(=O)c3ccccc32)cc1	/	93.4*	6.3	-92.5	1.2	1.66*
COC(CNC(=O)c1ccc2c3c(onc13)-c1ccccc1C2=O)OC	2.8	53.1*	3.0	-43.9	27.0*	20.1*
CCS(=O)(=O)C1=NSC2=NC(=O)/C(=C\c3ccc(OC(=O)c4ccco4)c(OC)c3)C(=N)N21	-4.4	27.4	2.0	3.6	-5.0	/
COc1ccc(-c2ccc(C3C(C#N)=C(N)Oc4n[nH]c(C)c43)o2)cc1 (configuration not stated)	6.3	/	98.4	-6.2	-1.2	/
Cc1sc(NC(=O)CCl)c(C(=O)c2ccccc2)c1C	14.5	62.9*	97.0	-2.2	2.2	31.8*
CS(=O)(=O)N1CCC(Oc2ccccc2C(=O)N2CCCCC2CO)CC1 (configuration not stated)	2.6	48.5*	0.0	4.8	3.4	>38
Cc1ccsc1C=Nc1ccc(O)cc1	-9.2	77.6*	-4.6	-22.4	0.9	36.2*

From PubChem BioAssay
